Data published in ChEMBL document CHEMBL3988442, “University of Dundee, Small-Polar-MMV Screening Library” (2021).
For part of these data: Entries with a potency or affinity are not part of this list.

Assays:
Set-up in all cases: scale not given: direction of the effect not stated beside the values
[1] = biological target: Protein translocase subunit SecA (Escherichia coli (strain K12)) (UniProt P10408); assay: Assay to Identify E. coli SecA ATPase Inhibitors; format: functional; settings: 30 µM
Sequence of Protein translocase subunit SecA (Escherichia coli (strain K12)) (P10408 whole entry): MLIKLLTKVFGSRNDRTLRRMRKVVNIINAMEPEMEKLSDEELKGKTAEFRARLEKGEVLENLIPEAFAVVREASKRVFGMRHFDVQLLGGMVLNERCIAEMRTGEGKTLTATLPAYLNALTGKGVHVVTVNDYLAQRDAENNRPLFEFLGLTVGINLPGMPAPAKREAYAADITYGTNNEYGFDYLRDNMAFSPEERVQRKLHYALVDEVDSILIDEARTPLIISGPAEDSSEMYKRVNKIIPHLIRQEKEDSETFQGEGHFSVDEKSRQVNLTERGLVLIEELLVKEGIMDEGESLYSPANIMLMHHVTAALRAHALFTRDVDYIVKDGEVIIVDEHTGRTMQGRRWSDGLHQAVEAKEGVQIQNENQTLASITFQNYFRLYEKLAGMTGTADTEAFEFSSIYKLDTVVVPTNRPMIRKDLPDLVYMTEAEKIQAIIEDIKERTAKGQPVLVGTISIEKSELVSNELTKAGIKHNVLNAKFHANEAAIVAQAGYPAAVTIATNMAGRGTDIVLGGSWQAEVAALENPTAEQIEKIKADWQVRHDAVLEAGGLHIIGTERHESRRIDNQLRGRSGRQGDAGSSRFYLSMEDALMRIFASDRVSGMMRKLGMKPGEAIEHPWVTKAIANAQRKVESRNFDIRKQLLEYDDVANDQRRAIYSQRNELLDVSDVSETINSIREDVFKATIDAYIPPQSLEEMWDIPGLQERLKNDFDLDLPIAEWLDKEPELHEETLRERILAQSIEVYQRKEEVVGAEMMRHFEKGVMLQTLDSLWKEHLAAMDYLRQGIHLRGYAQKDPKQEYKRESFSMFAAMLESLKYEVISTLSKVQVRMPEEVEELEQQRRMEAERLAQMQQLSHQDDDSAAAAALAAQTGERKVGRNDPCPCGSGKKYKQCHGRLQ

[2] = biological target: T1, Ubiquitin-activating enzyme e1, putative (Leishmania donovani (strain BPK282A1)) (UniProt E9BSI1); assay: Leishmania donovani Ubiquitin Activating Enzyme (LdE1); format: functional; settings: 30 µM
T1 sequence (whole entry): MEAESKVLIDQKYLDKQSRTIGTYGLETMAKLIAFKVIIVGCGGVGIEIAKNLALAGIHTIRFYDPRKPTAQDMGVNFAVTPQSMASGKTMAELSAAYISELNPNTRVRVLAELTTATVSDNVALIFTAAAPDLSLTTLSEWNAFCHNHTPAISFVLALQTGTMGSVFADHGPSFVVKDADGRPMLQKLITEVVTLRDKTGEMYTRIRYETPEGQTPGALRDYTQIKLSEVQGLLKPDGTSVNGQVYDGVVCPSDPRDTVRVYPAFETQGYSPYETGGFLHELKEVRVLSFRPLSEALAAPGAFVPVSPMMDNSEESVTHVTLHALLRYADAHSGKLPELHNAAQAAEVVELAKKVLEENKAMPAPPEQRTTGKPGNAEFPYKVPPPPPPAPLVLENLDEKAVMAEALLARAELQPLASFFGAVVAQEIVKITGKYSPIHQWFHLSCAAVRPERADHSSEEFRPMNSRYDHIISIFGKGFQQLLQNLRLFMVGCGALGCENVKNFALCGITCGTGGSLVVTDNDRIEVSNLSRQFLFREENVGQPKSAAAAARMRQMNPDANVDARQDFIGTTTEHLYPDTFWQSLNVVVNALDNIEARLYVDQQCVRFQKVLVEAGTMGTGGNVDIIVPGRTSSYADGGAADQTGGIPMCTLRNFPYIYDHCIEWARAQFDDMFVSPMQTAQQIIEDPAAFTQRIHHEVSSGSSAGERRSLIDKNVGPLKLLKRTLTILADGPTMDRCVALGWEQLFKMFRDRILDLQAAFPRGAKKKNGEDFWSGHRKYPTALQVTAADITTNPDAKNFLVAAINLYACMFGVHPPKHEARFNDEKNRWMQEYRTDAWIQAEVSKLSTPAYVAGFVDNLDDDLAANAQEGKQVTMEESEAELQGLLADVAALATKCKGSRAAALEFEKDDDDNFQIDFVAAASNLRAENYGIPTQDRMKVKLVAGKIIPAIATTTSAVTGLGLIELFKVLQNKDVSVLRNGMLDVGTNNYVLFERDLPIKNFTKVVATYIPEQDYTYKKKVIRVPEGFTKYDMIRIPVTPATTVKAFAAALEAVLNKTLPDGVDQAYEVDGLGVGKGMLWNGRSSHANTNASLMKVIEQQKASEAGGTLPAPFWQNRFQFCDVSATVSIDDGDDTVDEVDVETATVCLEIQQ

[3] = biological target: AMP-activated protein kinase, AMPK (Homo sapiens) (UniProt P54646+O43741+P54619+Q9UGJ0+Q9Y478+Q13131+Q9UGI9); assay: AMP-dependent Kinase enzyme assay. An in vitro enzyme assay that detects ADP turnover that is directly proportional to AMPK activity. This uses naive AMPK that is activated during the assay with MK-8722; format: functional; settings: 30 µM
[4] = biological target: Sialic acid-binding Ig-like lectin 9 (Homo sapiens) (UniProt Q9Y336); assay: Hs-Siglec9 ALPHAscreen SOP 20170721; settings: 10 µM
Sequence of Sialic acid-binding Ig-like lectin 9 (Homo sapiens) (Q9Y336 whole entry): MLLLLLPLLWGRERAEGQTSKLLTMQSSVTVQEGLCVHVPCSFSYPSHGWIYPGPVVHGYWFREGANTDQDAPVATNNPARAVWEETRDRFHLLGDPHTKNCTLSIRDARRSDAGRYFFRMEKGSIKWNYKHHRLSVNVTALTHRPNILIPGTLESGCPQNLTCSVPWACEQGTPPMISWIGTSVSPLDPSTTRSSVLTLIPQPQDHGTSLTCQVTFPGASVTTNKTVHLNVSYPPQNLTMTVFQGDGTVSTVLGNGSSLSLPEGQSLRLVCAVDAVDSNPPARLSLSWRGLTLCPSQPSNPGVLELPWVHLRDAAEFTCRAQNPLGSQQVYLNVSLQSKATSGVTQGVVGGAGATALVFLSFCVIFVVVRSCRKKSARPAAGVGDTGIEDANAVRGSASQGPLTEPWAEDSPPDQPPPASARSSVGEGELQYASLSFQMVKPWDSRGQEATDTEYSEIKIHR

Trypanosoma cruzi = assay: Trypanosoma cruzi phosphomannomutase and mannose-1-phosphate guanylyltransferase assay; format: functional; settings: 10 µM
[5] = biological target: T2, Arginase-2, mitochondrial (Homo sapiens) (UniProt P78540); assay: in vitro enzyme assay to detect the production of urea directly proportional to the activity of Arginase II; format: functional; settings: 33.3 µM; further: in the data most compounds retested in dose-response had high values
T2 sequence (whole entry): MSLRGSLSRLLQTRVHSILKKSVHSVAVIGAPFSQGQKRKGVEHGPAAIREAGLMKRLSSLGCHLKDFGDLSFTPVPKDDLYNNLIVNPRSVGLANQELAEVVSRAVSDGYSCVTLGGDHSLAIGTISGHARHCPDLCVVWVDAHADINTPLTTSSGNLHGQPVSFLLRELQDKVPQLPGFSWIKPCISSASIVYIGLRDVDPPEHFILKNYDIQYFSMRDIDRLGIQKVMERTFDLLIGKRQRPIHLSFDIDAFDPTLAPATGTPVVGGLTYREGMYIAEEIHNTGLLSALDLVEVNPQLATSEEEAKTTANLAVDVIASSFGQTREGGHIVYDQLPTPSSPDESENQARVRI

[6] = biological target: T3, Proteasome subunit beta (Trypanosoma cruzi) (UniProt O96673); assay: Trypanosoma cruzi proteasome chymotrypsin-like activity (TcProtChymo) assay.; further: in the data most compounds retested in dose-response had high values; format: functional; settings: 9.37 µM
T3 sequence (whole entry): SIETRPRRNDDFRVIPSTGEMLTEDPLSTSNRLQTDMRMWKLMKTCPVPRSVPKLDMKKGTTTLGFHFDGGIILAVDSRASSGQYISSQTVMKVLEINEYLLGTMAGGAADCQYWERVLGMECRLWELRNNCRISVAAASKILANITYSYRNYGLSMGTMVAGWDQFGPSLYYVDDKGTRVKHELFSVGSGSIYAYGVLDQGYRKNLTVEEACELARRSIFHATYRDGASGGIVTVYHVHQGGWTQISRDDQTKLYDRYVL

Homo sapiens = species on record: Homo sapiens; assay: To identify inhibition of the IFN signalling (Jak-Stat) pathway via expression of an eGFP reporter gene under the control of an IFN-stimulated response element (ISRE) containing MxA promoter.; format: functional; settings: 30 µM
[7] = biological target: T4, Tyrosyl-tRNA synthetase, putative (Trypanosoma cruzi (strain CL Brener)) (UniProt Q4DSP6); assay: Trypanosoma cruzi tyrosyl tRNA synthetase (TcYRS) _High Tyrosine SOP; format: functional; settings: 30 µM; further: in the data most compounds retested in dose-response had high values
T4 sequence (whole entry): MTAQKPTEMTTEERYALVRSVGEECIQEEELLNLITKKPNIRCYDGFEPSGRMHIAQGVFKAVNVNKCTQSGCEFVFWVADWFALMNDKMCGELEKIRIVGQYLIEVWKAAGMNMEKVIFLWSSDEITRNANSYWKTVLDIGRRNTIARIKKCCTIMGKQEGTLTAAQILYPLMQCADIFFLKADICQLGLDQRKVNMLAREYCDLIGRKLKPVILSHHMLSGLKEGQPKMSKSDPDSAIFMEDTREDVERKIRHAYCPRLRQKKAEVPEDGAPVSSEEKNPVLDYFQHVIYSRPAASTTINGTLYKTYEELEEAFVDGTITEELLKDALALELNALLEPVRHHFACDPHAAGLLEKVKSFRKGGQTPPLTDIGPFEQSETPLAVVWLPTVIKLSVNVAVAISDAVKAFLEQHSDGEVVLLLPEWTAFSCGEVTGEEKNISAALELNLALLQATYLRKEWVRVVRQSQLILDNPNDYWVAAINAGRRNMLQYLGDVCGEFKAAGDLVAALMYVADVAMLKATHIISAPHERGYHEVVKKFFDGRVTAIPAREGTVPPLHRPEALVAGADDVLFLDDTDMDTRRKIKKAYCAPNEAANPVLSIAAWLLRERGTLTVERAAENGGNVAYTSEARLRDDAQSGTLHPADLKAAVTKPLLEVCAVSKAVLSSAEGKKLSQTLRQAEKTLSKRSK

[8] = biological target: T4, Tyrosyl-tRNA synthetase, putative (Trypanosoma cruzi (strain CL Brener)); assay: Trypanosoma cruzi tyrosyl tRNA synthetase (TcYRS) SOP; format: functional; settings: 30 µM
[9] = biological target: Chromo domain-containing protein 1 (Saccharomyces cerevisiae (strain ATCC 204508 / S288c) (Baker's yeast)) (UniProt P32657); assay: ScCHD-1 Enzyme Inhibition Assay; format: functional; settings: 30 µM; further: in the data most compounds retested in dose-response had high values
Sequence of Chromo domain-containing protein 1 (Saccharomyces cerevisiae (strain ATCC 204508 / S288c) (Baker's yeast)) (P32657 whole entry, the tested form may be a part): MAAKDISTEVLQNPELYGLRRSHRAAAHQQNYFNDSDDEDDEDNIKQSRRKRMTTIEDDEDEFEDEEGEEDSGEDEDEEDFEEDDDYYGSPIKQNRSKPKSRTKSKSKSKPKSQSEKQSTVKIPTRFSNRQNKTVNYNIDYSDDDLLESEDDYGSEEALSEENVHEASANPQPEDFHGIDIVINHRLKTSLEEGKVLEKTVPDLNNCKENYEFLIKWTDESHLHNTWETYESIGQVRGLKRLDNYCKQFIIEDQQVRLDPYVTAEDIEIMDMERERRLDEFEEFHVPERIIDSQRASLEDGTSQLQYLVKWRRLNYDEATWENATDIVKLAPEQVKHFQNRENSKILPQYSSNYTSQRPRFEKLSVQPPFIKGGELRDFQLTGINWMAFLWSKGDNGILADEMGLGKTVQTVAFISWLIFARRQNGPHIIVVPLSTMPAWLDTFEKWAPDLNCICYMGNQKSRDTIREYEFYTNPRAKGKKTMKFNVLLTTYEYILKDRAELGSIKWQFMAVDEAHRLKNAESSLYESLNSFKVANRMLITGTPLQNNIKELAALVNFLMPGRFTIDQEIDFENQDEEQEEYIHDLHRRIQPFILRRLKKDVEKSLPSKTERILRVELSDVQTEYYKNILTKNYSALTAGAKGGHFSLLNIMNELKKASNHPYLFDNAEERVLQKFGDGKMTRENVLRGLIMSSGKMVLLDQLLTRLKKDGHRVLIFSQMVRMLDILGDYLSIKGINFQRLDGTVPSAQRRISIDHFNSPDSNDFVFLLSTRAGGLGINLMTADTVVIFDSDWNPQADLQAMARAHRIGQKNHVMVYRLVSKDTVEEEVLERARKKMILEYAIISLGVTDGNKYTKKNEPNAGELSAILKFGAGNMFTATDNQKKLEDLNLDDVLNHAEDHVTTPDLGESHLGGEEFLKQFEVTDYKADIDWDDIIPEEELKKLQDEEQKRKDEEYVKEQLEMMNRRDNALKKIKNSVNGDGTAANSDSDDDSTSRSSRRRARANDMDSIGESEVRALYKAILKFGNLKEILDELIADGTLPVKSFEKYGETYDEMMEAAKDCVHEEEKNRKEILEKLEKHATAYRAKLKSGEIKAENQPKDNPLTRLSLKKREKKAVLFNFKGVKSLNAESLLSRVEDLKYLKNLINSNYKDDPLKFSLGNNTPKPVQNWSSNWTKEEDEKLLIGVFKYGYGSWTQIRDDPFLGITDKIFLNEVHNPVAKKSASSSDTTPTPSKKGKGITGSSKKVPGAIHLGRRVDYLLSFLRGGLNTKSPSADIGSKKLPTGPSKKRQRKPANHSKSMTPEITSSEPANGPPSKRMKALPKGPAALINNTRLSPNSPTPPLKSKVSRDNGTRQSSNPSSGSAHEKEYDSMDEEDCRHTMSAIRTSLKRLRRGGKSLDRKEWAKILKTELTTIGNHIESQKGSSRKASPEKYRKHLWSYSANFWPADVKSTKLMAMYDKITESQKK

SMILES	Percent Effect [1] [%]	Percent Effect [2] [%]	Percent Effect [3] [%]	Percent Effect [4] [%]	Percent Effect (Trypanosoma cruzi) [%]	Percent Effect [5] [%]	Percent Effect [6] [%]	Percent Effect (Homo sapiens) [%]	Percent Effect [7] [%]	Percent Effect [8] [%]	Percent Effect [9] [%]
CN(Cc1cscn1)C1CCCN(Cc2noc(C3CC3)n2)C1 (stereo unspecified)	-0.734	23.7	-5.57	-10.6	2.33	0.36	12.9	0.628	7.39	28.4	-12.5
Cc1ccc(NC(=O)Nc2cnc(N3CCN(C)CC3)nc2)c(Cl)c1	-1.85	13	2.69	2.29	2.27	-5.81	5.22	6.92	6.35	11.5	-9.57
CCN(CC)CC1CN(CCc2ccccc2)Cc2nccn2C1 (stereo unspecified)	-3.63	-2.74	1.1	4.51	3.77	-1.6	1.28	2.5	7.29	8.64	-0.569
Cc1ccc2c(ccn2CCC(=O)NC[C@@H]2CCCN3CCCC[C@H]23)c1	-5.55	12	-3.71	5.07	4.71	-6.87	14.1	-2.77	3.17	10.3	-4.06
CNC(=O)c1cc2c(nc1N(C)C)CCN(S(=O)(=O)C1CC1)CC2	-2.36	10.4	-2.46	-6.22	-10.8	9.68	8.7	0.586	-3.17	-3.85	-7.64
O=C(Nc1cccnc1)N1CCC(n2ccc(C(F)(F)F)n2)CC1	-7.93	8.22	-4.95	13	3.72	-0.909	10.5	2.75	1.07	10	-5.84
CCn1cnnc1CNC(=O)N1CCN(c2cccs2)CC1	-8.91	5.2	-16.1	14.9	14.2	1.78	24.3	7.4	26.2	12.2	-5.95
O=C1CCc2cc(C(=O)NCc3ccc(-n4cncn4)nc3)ccc2N1	-8	8.11	-0.201	4.21	-5.19	0.802	-4.68	10.4	4.43	1.24	23.8
Cc1nnc(NC(=O)NCc2cc(F)cc(F)c2)s1	-1.16	21.1	-3.09	-15.6	-9.43	5.75	10.7	13.5	4.43	13.6	-3.4
COc1cc(CCC(C)O)c(OC)c2c1OCO2 (stereo unspecified)	-5.08	-1.33	-4.24	-3.72	-4.13	-6.51	11.5	-0.862	-1.06	0	-6.82
O=C(Cn1cc(C(=O)O)ccc1=O)Nc1ccc(F)cc1Cl	-1.48	14.7	2.96	5.48	1.18	-12.2	11.5	-15	6.35	5.13	-9.34
Cc1ccc(NC2CCN(C(=O)c3ccsc3)CC2)nn1	-9.11	10.4	-1.87	1.46	-6.37	-1.07	5.57	30	6.8	9.76	-2
COc1ccc(CN2CCc3ncnc(C4CCOC4)c3CC2)cc1 (stereo unspecified)	-3.47	5.33	-1.49	-6.97	5.41	-40.3	5.13	13.6	0	7.5	-7.3
CC(C)c1cc(NC(=O)CN2CCc3ccccc3C2)on1	-4.45	28.6	-1.59	2.02	5.99	-2.85	10.6	14.1	7.77	26.8	-12.1
COc1ccc(NC(C)C(=O)NCCc2cccs2)cc1F (stereo unspecified)	-7.72	-2.74	-49.8	6.34	-3.92	0	15.3	14.2	-1.07	-5	-3.93
O=C(Nc1ccccn1)C1=NN(c2ccccc2)C(=O)CN1	0.648	25.3	-3.03	-13.4	1.6	-5.32	11.9	9.82	6.4	24.1	-12.2
Cc1nocc1C(=O)N1CCc2c(CN(C)C(C)C)n[nH]c2C1	1.54	11	-4.98	8.21	3.77	-0.798	20.3	21	5.21	13.6	-3.84
CC(Cn1ccnc1)NC(=O)C1(c2ccc3c(c2)OCCO3)CCCC1 (stereo unspecified)	-1.6	20.2	-9.88	-5.21	1.79	-2.66	15.2	10.3	6.4	24.1	-7.42
Cc1ncoc1C(=O)N1C[C@H]2CCC[C@@]2(COCC2CCOCC2)C1	-3.5	0	4.71	-0.295	1.66	1.59	22.3	-6.69	2.16	7.69	5.48
O=S(=O)(CCN1CCOC(Cn2cncn2)C1)c1ccccc1 (stereo unspecified)	-1.18	5.41	-4.67	12.3	3.81	2.23	-0.0858	-5.62	0	3.7	-11.6
CC(=O)Nc1nc(C(=O)N2CCCC2Cn2cc(C)cn2)cs1 (stereo unspecified)	-5.22	10.4	1.53	17.1	-6.76	1.47	14.5	26.6	2.86	9.41	-19.2
